Consider 13 compounds from PubChem BioAssay (NCI).

Common to all, as to experiment: NCI-60 one-dose screen, 48 h (100 = growth as untreated, 0 = no growth, -100 = all killed)
Holding throughout (settings): 10 µM unless noted

Test [1] deals with DU-145 prostate.
The test system of test [2] is K-562 leukemia.
In test [3] the test system is MALME-3M melanoma.
The subject of test [4] is MDA-MB-231 breast.
The subject of test [5] is RXF 393 renal.
For test [6], the system named is SF-268 CNS.
Test [7] relates to SF-295 CNS.
Test [8] concerns SF-539 CNS.
Test [9] relates to UACC-257 melanoma.
Test [10] deals with M14 melanoma.

SMILES strings stand for the structures. This is part of a sample that, as a whole, favours compounds with a hit. Of some 83,000 tested, about 20% had one in any assay.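 Note: values are percent growth. 100 is the growth of untreated cells, values between 100 and 0 indicate rising inhibition; between -100 and 0 indicates cell death.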 Values without a mark were called inactive. Calls of active or inactive are those of the source. How the source made its calls: active means growth percent below 10; inactive means the rest.

For the compound `C=CCSc1nnc(-c2ccc(-c3nc4ccc(Cl)cc4[nH]3)cc2)o1`, the growth in test [1] was 85%; in test [2], 19.5%; in test [3], 39.3%; in test [4], 41.2%; in test [5] it was 53.1%; in test [6], 75.7%. The growth in [7] was 58.2%; in test [8] it was 56.3%; in test [9], 68.2%; in test [10] it was 28.7%.

As for `COc1cccc(-c2ccc(/C=N/NC(=O)c3[nH]c4ccc(Br)cc4c3-c3ccccc3)s2)c1`, the growth in [1] was 2.3% (active); in test [2], 15.7%; in test [3], 33.1%; in test [4], -20.5% (active); in [5], -63% (active); in test [6], -9.89% (active). In addition, the growth in test [7] is -46.2% (active); in [8] it was -83.9% (active); in test [9] it was 45.7%; in test [10], -4.68% (active).

For `COc1ccc(C(=O)C[n+]2cccc3c4ccccc4ccc32)cc1`, the growth in [1] is 56.3%; in [2], 16.4%; in test [3], 34.3%; in test [4], 40.4%; in [5] it was 55.8%; in [6] it was 38%. Further, the growth in test [7] was 29.8%; in [8], 53.1%; in [9], 15.4%; in test [10] it was 38.5%.

In the case of `O=C1c2cccc3c(N4CCN(Cc5ccccc5)CC4)ccc(c23)C(=O)N1c1cccc(-c2nn(-c3ccccc3)cc2-c2nc3ccccc3s2)c1`, the growth is 119% in test [1]; 97.4% in [2]; 98.5% in [3]; 105% in test [4]; 99.8% in [5]; 108% in test [6]. In addition, the growth in test [7] is 107%; in test [8], 97%; in test [9], 124%; in [10], 97.8%.

Take `NS(=O)(=O)c1ccc(N2N=C(c3ccc(NC(=O)Nc4ccccc4)cc3)CC2c2ccc(Br)cc2)cc1` (stereo not given): the growth in test [1] was -7.86% (active); in [2], 16.7%; in [3] it was -97.1% (active); in test [4] it was -94.8% (active); in test [5], -96.4% (active); in [6], -29.7% (active). Moreover, the growth was -64.9% (active) in test [7], -99.2% (active) in [8], -16.8% (active) in test [9] and -69.2% (active) in test [10].

`O=C(CSc1nnc(-c2ccc(-c3nc4ccc(Cl)cc4[nH]3)cc2)o1)Nc1ccc(Br)cc1`: the growth is 39.1% in test [1]; 15% in test [2]; -20.2% (active) in [3]; -76% (active) in [4]; -50.9% (active) in [5]; 28.5% in [6]. Further, the growth is 8.38% (active) in test [7], -96.3% (active) in [8], 13.1% in test [9] and 2.92% (active) in test [10].

With `C#CCN(C)CCCOc1ccc(N(CC)C(=O)c2cc(C(C)C)c(O)cc2O)cc1Cl`, the growth in test [1] is 1.4% (active); in [2] it was -26.6% (active); in test [3], -51.5% (active); in test [4], -45.3% (active); in test [5] it was 2.57% (active); in [6], 28.2%. The growth was -2.79% (active) in test [7], 6.42% (active) in test [8], -11.6% (active) in test [9] and -45.8% (active) in test [10].

For `COc1ccc(C2=Nc3c(N)nc(N)nc3NC(c3ccc(Oc4nc(Nc5ccc(F)cc5)nc(N(C)C)n4)c(OC)c3)C2)cc1` (stereo not given), the growth in [1] was 68.8%; in test [2], 29.5%; in test [3] it was 83.1%; in test [4] it was 43.3%; in test [5] it was 12.1%; in test [6] it was 61.6%. In addition, the growth in [7] is 85.7%; in test [8], 71.9%; in test [9], 70.5%; in test [10], 93.4%.

`O=C1NC(=NC23CC4CC(CC(C4)C2)C3)N/C1=C\c1ccc2ncccc2c1`: the growth in test [1] was 3.46% (active); in test [2], 11%; in [3] it was 2.17% (active); in test [4], -14% (active); in test [5], -4.92% (active); in [6], 35.2%. Moreover, the growth in test [7] was -29.6% (active); in [8], 2.08% (active); in test [9], 50.6%; in test [10], 45.9%.

As to `COc1ccc(SC2c3cc(OC)ccc3Oc3nc(N)c(C#N)c(N)c32)cc1` (stereo not given), the growth was 99.1% in test [1]; 65.7% in [2]; 91.3% in test [3]; 82.1% in test [4]; 62% in [5]; 78.8% in test [6]. The growth is 55.2% in test [7], 78% in test [8], 120% in [9] and 79.7% in test [10].

Turning to `COc1cncc(-c2ccc3ncnc(N4CCc5ccc(Cl)cc54)c3c2)c1`, the growth in test [1] was 24.6%; in test [2] it was 12.6%; in [3] it was 44.2%; in test [4], 29.4%; in test [5] it was -18.1% (active); in test [6] it was 46.7%. The growth was 20.3% in test [7], 33.2% in [8], 63.5% in test [9] and -52.4% (active) in test [10].

On to `Cc1ccc(C(=O)Nc2ccc(-n3ccnc3)c(C(F)(F)F)c2)cc1C#Cc1cnc2cccnn12`, for which the growth in [1] was 40.7%; in test [2] it was 4.76% (active); in test [3] it was -14% (active); in test [4], -15.5% (active); in [5], -20% (active); in test [6], 45.4%. Further, the growth in test [7] was 21.8%; in test [8] it was -40.9% (active); in test [9], 8.92% (active); in test [10] it was 1.02% (active).

`COc1cc(CNC(=O)C[C@H](C)CCC=C(C)C)ccc1OCc1cn(-c2cccc(C(F)(F)F)c2)nn1`: the growth was 101% in [1]; 59% in [2]; 80.8% in test [3]; 87.2% in test [4]; 88.3% in [5]; 83.9% in [6]. Besides, the growth was 72.9% in [7], 16.3% in test [8], 104% in test [9] and 92.1% in [10].
